# FLuc modulator – firefly luciferase modulation, counter-screen for miR-21 project | purified FLuc, Km substrates, luminescence inhibition | AID 588342 | P08659 | Potency, µM (doses to about 57.5 µM), for the others: at the top dose activity change, negative = inhibition, usual class: inhibitors | 360,000 compounds, 6.9% hits;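 also: plate controls were vehicle for no effect and reference inhibitor for full effect; nearly all actives have a fitted effect of over 55% in size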
# Target sequence (P08659 whole entry, looked up): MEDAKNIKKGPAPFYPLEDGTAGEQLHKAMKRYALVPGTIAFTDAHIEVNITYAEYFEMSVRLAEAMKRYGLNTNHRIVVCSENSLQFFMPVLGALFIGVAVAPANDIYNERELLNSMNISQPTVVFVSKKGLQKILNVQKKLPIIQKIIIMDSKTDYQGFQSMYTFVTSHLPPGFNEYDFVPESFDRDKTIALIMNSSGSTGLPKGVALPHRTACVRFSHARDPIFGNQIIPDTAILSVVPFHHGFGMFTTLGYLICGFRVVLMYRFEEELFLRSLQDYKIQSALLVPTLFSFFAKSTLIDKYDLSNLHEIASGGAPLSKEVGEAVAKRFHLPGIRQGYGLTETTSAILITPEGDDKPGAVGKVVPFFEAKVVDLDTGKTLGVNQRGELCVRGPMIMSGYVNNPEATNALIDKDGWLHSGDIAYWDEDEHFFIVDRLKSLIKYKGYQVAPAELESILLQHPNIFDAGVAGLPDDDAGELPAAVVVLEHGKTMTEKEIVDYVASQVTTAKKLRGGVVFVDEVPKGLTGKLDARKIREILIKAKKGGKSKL
#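 Biochemical qHTS of compounds, final roughly 60 µM downward over six points, against 10 nM purified firefly luciferase using Km concentrations of substrates (10 uM D-luciferin, 10 uM ATP) in Tris acetate pH 7.5 buffer; luminescence output.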
# ELG1 genotox – induces genotoxicity in HEK293T cells with luciferase-tagged ELG1; HEK293T ELG1-luciferase reporter, luminescence, 16 h; Potency, µM (series often up to 46 µM), without a hit: top-dose activity change, positive = activation, most hits filed as activators; 330,000 compounds, 1.3% hits; also: % of control where 0% means no effect; nearly all actives have a fitted effect of over 60% in size
#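 Screening used a luciferase reporter fused to human ELG1 in HEK293T cells. Luminescence was read on a CCD plate imager after 16 hr exposure and 30 min ONE-Glo incubation.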
# NPC1 promoter act – NPC1 promoter activation; Huh7 NPC1 promoter luciferase reporter, 24 h; Potency, µM (titrated, usually from 9.22 µM), for the others: at the highest dose activation, actives largely listed as activators; 320,000 compounds, 2.4% hits; also: % of control where 0% means no effect; nearly all actives have a fitted effect of over 60% in size
#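 In 1536-well qHTS, Huh7 cells harboring an NPC1 promoter–luciferase construct received compound for 24 h; activation was quantified by luminescence following luciferase reagent addition.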
# Rab9 promoter act – Rab9 promoter activation | Huh7 Rab9 promoter-luciferase reporter, luminescence, 24 h | Potency, µM (highest dose often 9.22 µM), for inactives: top-dose activation, negative = inhibition, usual class: activators | 320,000 compounds, 2.8% hits | AID 485297; also: % of control where 0% means no effect; nearly all actives have a fitted effect of over 60% in size
#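 Promoter activation is measured as luciferase luminescence in Huh7 cells stably transfected with a Rab9 promoter–luciferase construct, following 24 h compound exposure at 37 °C and 10 min reagent incubation at ambient temperature.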
# SMN2 splice up – SMN2 splice variant enhancement. 210,000 compounds, 2.8% hits. Potency, µM (series often up to 46.1 µM), without a hit: at the top dose activity change, positive = activation, actives largely listed as activators. HEK293 SMN2-luciferase splicing reporter, luminescence, 30-36 h; also: % of control where 0% means no effect; nearly all actives have a fitted effect of over 55% in size
#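 HEK293 cells carry an SMN2 […]–luciferase reporter in which exon 7 inclusion puts luciferase in frame. Cells were plated 10-12 h before compound addition, then incubated 30-36 h at 37C. ONE-Glo luminescence was read; sodium butyrate at 4.5 mM final served as control.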
# Active calls of the source: *; u = inconclusive; x = not tested or not shown; [ ] = dose if it differs, or a comment. Sampled rows, rich in hits. Any-hit rate of the full collection: about 7.5%. Calls follow the shape of the dose curve; as a rule, active = well fitted curve in the direction sought with a large enough effect; inconclusive = small, poorly fitted or top-dose-only effect, or another doubt; inactive = no such curve, though single readings can be large; an effect the other way counts as inactive or inconclusive. Potency is read from the fitted curve at half-maximal effect.
SMILES,FLuc modulator,ELG1 genotox,NPC1 promoter act,Rab9 promoter act,SMN2 splice up
c1ccc(COc2ccc(OCCn3cncn3)cc2)cc1,9.53µM*,9.2µM*,2.51µM*,3.16µM*,11.2µM*
Cc1ccc(-c2noc(C3CCCN(C(=O)c4ccccc4Br)C3)n2)o1 (stereo unspecified),u,18.9%,u,u,x
CCOc1ccc(-c2nn[nH]n2)cc1,10.7µM*,2.7%,10.2%,-4.4%,27.5%
O=C1O/C(=C/Br)CCC1c1cccc2ccccc12 (stereo unspecified),x,x,-34.6%[46.1 µM],-42.7%[46.1 µM],-43.1%
c1ccc(-n2ncc3c(NCc4cccs4)ncnc32)cc1,12µM*,10.3µM*,3.55µM*,2µM*,11.2µM*
COc1ccc(C(=O)NCCn2ccc3ccccc32)cc1OC,-2.2%,-3.5%,3.1%,2.7%,9.7%
CCOc1ccc(C(=O)NCc2ccco2)cc1Cl,2.0%,-1.3%,-3.5%,11.4%,x
O=C(Nc1ccc2c(c1)oc1ccccc12)c1ccc2c(c1)OCO2,u,u,u,u,11.0%
CCCC(c1nnnn1Cc1ccco1)N1CCC(C(N)=O)CC1 (stereo unspecified),1.2%,11.6%,-4.1%,5.6%,10.6%
CC(=O)Nc1ccc(NC(=O)COc2ccc3c(c2)CCC3)cc1,-16.7%,4.9%,-5.4%,-1.7%,-4.5%
Clc1ccccc1-c1nnc(-c2cccnc2)o1,15.1µM*,23.1µM*,3.98µM*,u,x
COc1cccc(C(=O)Nc2cccc(NC(C)=O)c2)c1,u,3.2%,-4.8%,-1.4%,-1.4%
C[C@H]1CN(CCc2ccccc2)C(=O)[C@@H]1CC(=O)NCc1ccccc1,-10.4%,12.2%,3.0%,13.6%,x
COc1ccc(C2N=C(N)Nc3nc4ccccc4n32)c(OC)c1OC (stereo unspecified),3.5%,x,x,x,-2.3%
Cc1ccc(S(=O)(=O)N[C@H](CN)C(=O)O)cc1,x,x,x,x,-2.3%[9.22 µM]
Cc1ccc(-n2c(C)cc(/C=N/NC(=O)c3ccncc3)c2C)cc1C,8.49µM*,-1.1%,-7.0%,24.3%,-21.6%
O=c1c2cc([N+](=O)[O-])cc([N+](=O)[O-])c2[nH]n1-c1ccccc1,10.7µM*,-5.7%,-5.1%,1.2%,x
O=C(Nc1cc(-c2nc3ccccc3s2)ccc1Cl)c1cc2ccccc2o1,u,x,x,x,3.5%
COc1cc(NC(=O)c2nn(-c3ccc(F)cc3)c(=O)n(C)c2=O)cc(OC)c1OC,-3.7%,x,x,x,x
COc1ccccc1OCc1cc(C(=O)N2CCCC(OCc3cccnc3)C2)no1 (stereo unspecified),13.5µM*,8.2µM*,1.78µM*,2.51µM*,x
O=C(CC1C(=O)N(c2ccccc2)C(=O)N1Cc1ccc2c(c1)OCO2)Nc1ccccc1 (stereo unspecified),-10.5%,x,x,x,3.7%
Nc1ccc(C(=O)N/N=C/c2sc(N3CCOCC3)nc2-c2ccccc2)cc1,u,5.4%,-0.3%,-1.0%,u
CCC(C)NC(=O)CNC(=O)c1nn(-c2ccc(OC)cc2OC)c(=O)c2ccccc12 (stereo unspecified),-5.0%,-2.6%,3.6%,2.6%,x
Clc1ccc(Cl)c(-c2nc(-c3ccncc3)no2)c1,u,7.9%,23.6%,u,x
CN(C)/C=C1\C(=O)N(c2ccc(Cl)cc2)CS1(=O)=O,16.9µM*,u,3.16µM*,u,29.1%
SMILES,FLuc modulator,ELG1 genotox,NPC1 promoter act,Rab9 promoter act,SMN2 splice up
S=C(NCc1ccco1)NCC1CCCO1 (stereo unspecified),-0.8%,1.0%,1.2%,0.8%,7.0%
CCOC(=O)c1ccc(OC(=O)CCCCCN=C(N)N)cc1,x,x,x,x,3.9%[20.6 µM]
CN1CCC(N2CCN(c3cccc(C(F)(F)F)c3)CC2)CC1,3.7%,-8.7%,-4.1%,-0.5%,3.9%
O=C(c1ccco1)N1CCN(Cc2cc(=O)c(OCc3ccc([N+](=O)[O-])cc3)co2)CC1,4.5%,-0.1%,1.1%,-4.2%,x
COc1ccc(NC(=S)NNC(=O)c2cccs2)cc1,-6.3%,u,-0.4%,3.98µM*,24.8%
Cc1ccc(-c2nc3ccccc3s2)cc1NC(=S)NC(=O)c1ccccc1,9.53µM*,u,12.3%,12.5%,-5.5%
CCOC(=O)c1sc(=NC(=O)c2ccccc2)n(C)c1C,2.13µM*,u,-0.6%,18.5%,8.91µM*
O=C(COC(=O)c1ccc(CO)cc1)Nc1ccc(OC(F)F)cc1,3.3%,0.0%,-2.1%,-0.5%,4.6%
O=C(CSc1c2c(nc3cc(Cl)ccc13)CCCC2)N1CCN(c2ccccc2F)CC1,-14.2%,x,x,x,-32.1%
O=C(Nc1ccc(CN2CCOCC2)cc1)c1ccc(F)cc1,21.3µM*,u,u,u,x
Cc1c(NC(=O)c2ncn[nH]2)cccc1-c1nc2ccccc2s1,4.26µM*,1.4%,18.9%,22.4%,8.4%
O=C(CNC(=O)c1ccccc1F)OCc1nc2ccccc2s1,16.9µM*,13.8%,-1.5%,4.2%,15.2%
COc1ccc(N(CC(=O)NC2CCCC2)C(=O)Cn2nnc(-c3ccc(F)cc3)n2)cc1,6.2%,-2.4%,-4.5%,-3.2%,x
COC(=O)c1sccc1NC(=O)Nc1cccc(C)c1C,-18.5%,2.2%,1.4%,2.9%,x
CCOC(=O)Cc1cc(=O)n2[nH]c(-c3ccc(Cl)cc3)cc2n1,13.5µM*,4.4%,2.7%,0.0%,19.0%
Cc1cc(C(=O)N/N=C2\CC(=O)c3ccccc32)c(C)n1-c1ccccc1,2.69µM*,u,u,3.55µM*,10µM*
CCOC(=O)c1sc(Nc2ccccc2Cl)nc1C,15.1µM*,u,u,u,x
O=C(N/N=C/c1c[nH]c2ccccc12)c1cccc(Cl)c1,21.3µM*,13.9%,u,u,x
CC(C)(/C=N/NC(=O)CSCc1ccccc1Cl)CCC#N,-3.6%,-1.5%,-4.6%,-0.9%,6.1%
CCCC(=O)Nc1ccc2nc(SCCOc3ccccc3)sc2c1,-4.3%,x,x,x,x
CSc1ccccc1OCc1cc(C(=O)N2CCN(C3CCCC3)C(=O)C2)no1,16.9µM*,u,u,u,x
CC1=NN(c2ccc(C(=O)O)cc2)C(=O)/C1=C/c1ccc(-c2ccccc2F)o1,4.78µM*,10.7%,-5.0%,4.9%,x
Cc1cccc(NC(=S)c2nc3ccccc3s2)c1,3.01µM*,u,u,u,17.8µM*
Cc1nc(N)sc1C(=O)Nc1ccccc1,u,u,u,u,27.7%
Nn1c(Nc2ccccc2)nc2sc3c(c2c1=O)CCC3,9.53µM*,u,20.1%,10.6%,-51.2%
SMILES,FLuc modulator,ELG1 genotox,NPC1 promoter act,Rab9 promoter act,SMN2 splice up
COc1ccc(/C=C/C(=O)Nc2ccccc2C(=O)O)cc1,0.426µM*,u,0.447µM*,3.16µM*,3.98µM*
CC(=O)c1cnc2nc(SCc3ccccc3)nn2c1C,x,u,4.47µM*,3.55µM*,x
O=C(NCCSc1ccccc1)c1ccc(CN2CCOCC2)cc1,12µM*,u,2µM*,2µM*,x
Cc1ccc2nc(-c3ccccc3)cc(C(=O)N(C)CC(=O)Nc3ccccc3Br)c2c1,16.9µM*,-10.2%,0.8%,-0.6%,x
C[C@H]1CCC2[C@](C)(CO)[C@@H](O)CC[C@]2(C)[C@@]12CCC(CO)(CCO)O2 (stereo partly specified),1.4%,-2.9%,0.7%,-2.8%,x
CCC(=O)NCCc1nc2cc(NC(=O)Nc3ccccc3)ccc2n1C,5.36µM*,u,1.12µM*,1.58µM*,x

# From PubChem BioAssay
